Common to all, as to conditions: Compound concentration 20.0 uM
The target of test [1] is Tyrosine-protein kinase ABL1 (Homo sapiens) (UniProt P00519).
In test [2] the target is Bromodomain-containing protein 4 (Homo sapiens) (UniProt O60885).
For test [3], the target named is Cyclin-dependent kinase 2 (Homo sapiens) (UniProt P24941).
Test [4] addresses Casein kinase I isoform delta (Homo sapiens) (UniProt P48730).
For test [5], the target named is Glycogen synthase kinase-3 beta (Homo sapiens) (UniProt P49841).
Test [6] addresses Mitogen-activated protein kinase 1 (Homo sapiens) (UniProt P28482).
In test [7] the target is T1, Aurora kinase A (Homo sapiens) (UniProt O14965).
T1 sequence (whole entry): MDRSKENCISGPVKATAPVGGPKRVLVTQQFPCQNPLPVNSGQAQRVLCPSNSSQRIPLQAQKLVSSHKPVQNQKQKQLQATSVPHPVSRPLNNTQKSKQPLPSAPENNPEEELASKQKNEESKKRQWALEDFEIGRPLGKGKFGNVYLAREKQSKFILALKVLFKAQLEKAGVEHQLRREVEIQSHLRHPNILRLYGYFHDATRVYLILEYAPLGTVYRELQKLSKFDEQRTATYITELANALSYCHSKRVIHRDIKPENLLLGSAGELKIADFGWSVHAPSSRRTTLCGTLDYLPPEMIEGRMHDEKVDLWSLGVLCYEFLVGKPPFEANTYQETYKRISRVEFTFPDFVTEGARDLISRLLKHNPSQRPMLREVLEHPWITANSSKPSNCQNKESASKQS

Test [8] addresses T2, Transcription intermediary factor 1-alpha (Homo sapiens) (UniProt O15164).
T2 sequence (whole entry): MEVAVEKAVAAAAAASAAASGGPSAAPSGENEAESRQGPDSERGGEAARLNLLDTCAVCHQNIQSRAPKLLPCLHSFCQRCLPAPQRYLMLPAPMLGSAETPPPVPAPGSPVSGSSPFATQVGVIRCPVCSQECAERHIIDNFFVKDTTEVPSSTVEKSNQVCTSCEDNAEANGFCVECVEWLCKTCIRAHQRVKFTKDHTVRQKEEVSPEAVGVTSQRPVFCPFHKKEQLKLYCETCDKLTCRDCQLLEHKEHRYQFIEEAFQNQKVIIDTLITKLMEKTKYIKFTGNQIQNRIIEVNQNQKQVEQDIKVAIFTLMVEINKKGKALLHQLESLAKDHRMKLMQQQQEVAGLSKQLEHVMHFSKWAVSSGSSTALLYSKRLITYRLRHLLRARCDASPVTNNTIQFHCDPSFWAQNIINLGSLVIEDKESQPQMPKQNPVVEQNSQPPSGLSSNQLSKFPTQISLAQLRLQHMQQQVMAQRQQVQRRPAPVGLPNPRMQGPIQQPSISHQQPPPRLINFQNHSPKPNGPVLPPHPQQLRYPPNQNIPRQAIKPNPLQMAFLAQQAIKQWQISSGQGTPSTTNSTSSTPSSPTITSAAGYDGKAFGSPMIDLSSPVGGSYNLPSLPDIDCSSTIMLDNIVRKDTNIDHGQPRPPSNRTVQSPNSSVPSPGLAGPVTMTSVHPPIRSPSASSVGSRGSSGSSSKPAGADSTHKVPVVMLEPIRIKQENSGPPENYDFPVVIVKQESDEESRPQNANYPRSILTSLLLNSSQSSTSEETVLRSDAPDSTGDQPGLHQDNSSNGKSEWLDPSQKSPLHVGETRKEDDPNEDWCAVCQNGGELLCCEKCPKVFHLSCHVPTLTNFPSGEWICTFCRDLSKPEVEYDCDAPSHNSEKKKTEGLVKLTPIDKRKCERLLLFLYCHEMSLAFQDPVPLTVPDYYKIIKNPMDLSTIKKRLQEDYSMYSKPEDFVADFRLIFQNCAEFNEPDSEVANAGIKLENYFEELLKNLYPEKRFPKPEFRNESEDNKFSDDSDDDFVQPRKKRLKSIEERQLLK

Structures are written as SMILES. Residues, ends and D or L forms follow the SMILES beside them. *: point of attachment. Cbz = O=C(OCc1ccccc1)*; CH2F = FC*

Casein kinase I isoform delta (Homo sapiens), sequence (P48730 whole entry, looked up, canonical isoform): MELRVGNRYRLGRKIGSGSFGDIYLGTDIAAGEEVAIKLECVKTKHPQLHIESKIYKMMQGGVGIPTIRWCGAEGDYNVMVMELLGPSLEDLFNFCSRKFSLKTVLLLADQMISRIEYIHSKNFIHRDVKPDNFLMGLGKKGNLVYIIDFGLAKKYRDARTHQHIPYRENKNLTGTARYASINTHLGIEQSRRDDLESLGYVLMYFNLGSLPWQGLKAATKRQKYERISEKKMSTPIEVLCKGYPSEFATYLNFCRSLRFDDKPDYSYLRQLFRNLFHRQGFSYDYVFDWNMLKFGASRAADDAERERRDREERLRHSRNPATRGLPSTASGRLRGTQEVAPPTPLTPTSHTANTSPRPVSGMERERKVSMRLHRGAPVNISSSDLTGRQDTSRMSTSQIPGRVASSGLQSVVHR
Glycogen synthase kinase-3 beta (Homo sapiens), sequence (P49841 whole entry, looked up): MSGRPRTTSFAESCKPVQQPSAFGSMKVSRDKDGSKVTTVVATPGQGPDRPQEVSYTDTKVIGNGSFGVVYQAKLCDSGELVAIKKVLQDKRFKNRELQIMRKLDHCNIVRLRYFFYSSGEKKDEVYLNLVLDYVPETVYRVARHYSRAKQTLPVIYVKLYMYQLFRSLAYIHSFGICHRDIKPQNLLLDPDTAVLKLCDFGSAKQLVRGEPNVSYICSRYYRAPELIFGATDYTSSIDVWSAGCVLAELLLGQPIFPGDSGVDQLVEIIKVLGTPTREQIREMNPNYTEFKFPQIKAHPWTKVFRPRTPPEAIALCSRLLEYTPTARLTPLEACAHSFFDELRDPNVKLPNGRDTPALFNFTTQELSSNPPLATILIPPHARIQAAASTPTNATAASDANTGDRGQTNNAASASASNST
Tyrosine-protein kinase ABL1 (Homo sapiens), sequence (P00519 whole entry): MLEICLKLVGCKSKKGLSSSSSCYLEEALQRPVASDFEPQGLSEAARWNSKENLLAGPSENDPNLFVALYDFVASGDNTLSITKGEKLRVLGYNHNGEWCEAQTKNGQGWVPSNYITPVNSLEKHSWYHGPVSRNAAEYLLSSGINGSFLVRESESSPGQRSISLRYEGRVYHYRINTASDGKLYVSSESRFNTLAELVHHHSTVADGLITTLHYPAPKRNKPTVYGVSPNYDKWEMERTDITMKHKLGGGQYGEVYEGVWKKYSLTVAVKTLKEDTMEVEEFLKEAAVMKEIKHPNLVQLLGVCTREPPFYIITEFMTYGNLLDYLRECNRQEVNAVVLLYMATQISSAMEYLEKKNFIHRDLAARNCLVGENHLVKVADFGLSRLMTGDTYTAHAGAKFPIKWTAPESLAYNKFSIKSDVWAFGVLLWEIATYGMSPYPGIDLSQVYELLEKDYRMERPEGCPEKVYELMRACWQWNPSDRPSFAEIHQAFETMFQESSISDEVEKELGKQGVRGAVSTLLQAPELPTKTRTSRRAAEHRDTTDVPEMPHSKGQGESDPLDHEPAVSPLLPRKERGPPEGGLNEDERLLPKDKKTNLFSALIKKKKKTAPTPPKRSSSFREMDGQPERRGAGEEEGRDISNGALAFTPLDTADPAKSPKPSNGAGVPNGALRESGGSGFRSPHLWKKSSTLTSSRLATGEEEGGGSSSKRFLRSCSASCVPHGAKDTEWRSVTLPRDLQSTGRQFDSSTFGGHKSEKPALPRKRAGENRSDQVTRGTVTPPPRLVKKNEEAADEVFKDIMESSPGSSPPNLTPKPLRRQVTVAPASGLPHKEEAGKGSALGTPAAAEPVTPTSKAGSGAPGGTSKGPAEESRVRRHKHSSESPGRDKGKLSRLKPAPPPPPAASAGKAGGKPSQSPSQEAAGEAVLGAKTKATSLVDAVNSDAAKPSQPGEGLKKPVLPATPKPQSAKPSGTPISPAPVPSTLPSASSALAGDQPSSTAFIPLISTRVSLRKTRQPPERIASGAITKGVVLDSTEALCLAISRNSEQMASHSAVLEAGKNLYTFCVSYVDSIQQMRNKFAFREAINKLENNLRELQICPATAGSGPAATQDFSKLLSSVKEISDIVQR
Mitogen-activated protein kinase 1 (Homo sapiens), sequence (P28482 whole entry): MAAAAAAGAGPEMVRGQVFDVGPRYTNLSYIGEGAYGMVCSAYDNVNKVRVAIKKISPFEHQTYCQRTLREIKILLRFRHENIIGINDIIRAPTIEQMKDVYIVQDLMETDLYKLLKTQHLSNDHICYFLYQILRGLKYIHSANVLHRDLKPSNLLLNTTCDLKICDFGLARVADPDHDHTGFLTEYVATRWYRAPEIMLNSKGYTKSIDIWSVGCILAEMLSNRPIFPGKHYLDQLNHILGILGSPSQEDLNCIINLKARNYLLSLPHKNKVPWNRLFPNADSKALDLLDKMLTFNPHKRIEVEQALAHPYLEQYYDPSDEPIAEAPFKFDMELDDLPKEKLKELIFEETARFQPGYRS

Regarding `CCCCN(Cc1ccc(C(=O)NO)cc1)C(=O)Nc1ccccc1`, the ΔTm is 0.74 °C in test [1]; -1.81 °C in test [2]; 0.54 °C in test [3]; 0.26 °C in test [4]; -0.89 °C in test [5]; 0.25 °C in test [6]. Also, the ΔTm is -0.07 °C in test [7] and -1.23 °C in test [8].
On to `O=C(O)CCNc1cc(N2CCc3ccccc3CC2)nc(-c2ccccn2)n1`, for which the ΔTm in test [1] was 0.06 °C; in test [2] it was 0.28 °C; in test [3], -0.09 °C; in test [4], -0.34 °C; in test [5], 0 °C; in test [6], -0.2 °C. Further, the ΔTm was -1.3 °C in test [7] and 0.15 °C in test [8].
Take `CC(C)(Sc1ccncc1-c1ccc(C#N)c2ccccc12)C(=O)O`: the ΔTm in test [1] is -0.01 °C; in test [2] it was -0.37 °C; in test [3], -0.1 °C; in test [4], -0.19 °C; in test [5], -0.7 °C; in test [6] it was 0.17 °C. In addition, the ΔTm in test [7] is -1.93 °C; in test [8] it was -0.49 °C.
For `O=C(CCCCCCNC(=O)c1cnc(N(c2ccccc2)c2ccccc2)nc1)NO`, the ΔTm in test [1] is 0.66 °C; in test [2] it was -2.07 °C; in test [3], 0.61 °C; in test [4] it was 0.12 °C; in test [5], -0.11 °C; in test [6], -0.28 °C. For the same compound, the shift in melting temperature (ΔTm) is -0.51 °C in test [7] and -0.68 °C in test [8].
On to `Oc1ccc(-c2c(-c3ccccc3)nn3c(C(F)(F)F)cc(C(F)(F)F)nc23)cc1`, for which the ΔTm in test [1] was 2.06 °C; in test [2], -1.27 °C; in test [3], 0.46 °C; in test [4], 0.39 °C; in test [5], -0.06 °C; in test [6], -0.2 °C. In addition, the ΔTm is -0.53 °C in test [7] and -0.6 °C in test [8].
`CN(C(=O)CCCOc1ccc2[nH]c(=O)ccc2c1)C1CCCCC1`: the ΔTm is 0.63 °C in test [1]; -1.68 °C in test [2]; 0.09 °C in test [3]; -0.15 °C in test [4]; 0.07 °C in test [5]; 0.58 °C in test [6]. The ΔTm is -2.27 °C in test [7] and -2.36 °C in test [8].
For the compound `CS(=O)(=O)N1CCN(C(=O)c2cnc3ccc(F)cc3c2N2CCC(C#N)(c3ccccc3)CC2)CC1`, the thermal shift (ΔTm) is 0.43 °C in test [1]; -2.17 °C in test [2]; -0.17 °C in test [3]; 0.48 °C in test [4]; 0.47 °C in test [5]; -0.62 °C in test [6]. In addition, the ΔTm is -0.82 °C in test [7] and 0 °C in test [8].
As for `CN1CCN(c2cc(C(=O)Nc3ncc(SCc4cccc(C(F)(F)F)c4)s3)ccn2)CC1`, the ΔTm in test [1] is 3.36 °C; in test [2], -0.44 °C; in test [3] it was -0.22 °C; in test [4], -0.03 °C; in test [5], 0 °C; in test [6], -0.59 °C. In addition, the ΔTm in test [7] was 0 °C; in test [8] it was -2.66 °C.
As to `O=S(=O)(O)c1ccc2cc(/N=N/c3cc(S(=O)(=O)O)c4cccnc4c3O)ccc2c1`, the ΔTm was 0.53 °C in test [1]; -2.44 °C in test [2]; 2.89 °C in test [3]; 0.85 °C in test [4]; 1.3 °C in test [5]; -3.54 °C in test [6]. For the same compound, the ΔTm in test [7] is -2.45 °C; in test [8], -1.13 °C.
Regarding `Oc1nc(-c2ccc(C(F)(F)F)cc2)nc2c1CSCC2`, the ΔTm in test [1] was 0.58 °C; in test [2], -2.75 °C; in test [3], 0.01 °C; in test [4], -0.13 °C; in test [5], 0.44 °C; in test [6] it was 0.11 °C. The ΔTm is -2.41 °C in test [7] and -0.56 °C in test [8].
On to `COc1ccc(C(=O)C2CCN(CC(=O)N(Cc3nc4c(c(=O)[nH]3)COCC4)CC3CC3)CC2)cc1`, for which the ΔTm was 0.52 °C in test [1]; -1.61 °C in test [2]; 0.34 °C in test [3]; -0.4 °C in test [4]; -0.12 °C in test [5]; 0.46 °C in test [6]. For the same compound, the shift in melting temperature (ΔTm) in test [7] was -1.35 °C; in test [8], 0.91 °C.
With `Cn1c(=O)cc(N2CCC[C@@H](N)C2)n(Cc2ccccc2C#N)c1=O`, the ΔTm was 0.31 °C in test [1]; 2.27 °C in test [2]; 1.07 °C in test [3]; -0.43 °C in test [4]; 0.02 °C in test [5]; 0.02 °C in test [6]. Besides, the values for the ΔTm in test [7] and in test [8] were -1.58 °C and 0.69 °C, respectively.
With `CS(=O)(=O)c1ccc(-c2cnc(NCc3ccco3)n3cnnc23)cc1`, the ΔTm is 0.92 °C in test [1]; -0.86 °C in test [2]; 0.28 °C in test [3]; 0.44 °C in test [4]; -2.03 °C in test [5]; 0.02 °C in test [6]. Besides, the figures for the ΔTm in test [7] and in test [8] were 0.67 °C and -1.77 °C, respectively.
In the case of `Cc1[nH]nc(C(F)(F)F)c1Cc1sc2c(c1C(=O)N1C[C@](C)(O)CO1)c(=O)n(C)c(=O)n2C(C)C`, the ΔTm in test [1] is 0.25 °C; in test [2], 1.76 °C; in test [3], 1.15 °C; in test [4], -0.46 °C; in test [5], -0.31 °C; in test [6] it was 0.35 °C. For the same compound, the results for the ΔTm in test [7] and in test [8] were -1.82 °C and 1.02 °C, respectively.
Turning to `COC(=O)CC(NC(=O)C(C)NC(=O)C(NC(=O)C(CC(=O)OC)NC(=O)C(NC(=O)OCc1ccccc1)C(C)C)C(C)C)C(=O)CF` (stereo not drawn) (Cbz-VD(OMe)VAD(OMe)-CH2F; configuration not given here), the ΔTm in test [1] was 0.15 °C; in test [2] it was -1.13 °C; in test [3], 0.27 °C; in test [4], -0.22 °C; in test [5] it was 0.19 °C; in test [6], 0.29 °C. Moreover, the figures for the ΔTm in test [7] and in test [8] were -1.87 °C and -0.97 °C, respectively.
For `CCCOc1ccc(CCc2nc3cc(-c4c(C)noc4C)ccc3n2CCN2CCOCC2)cc1`, the thermal shift (ΔTm) in test [1] is 0.14 °C; in test [2], 0.27 °C; in test [3], -1.68 °C; in test [4], 0.28 °C; in test [5], 1.16 °C; in test [6], 0.33 °C. Also, the ΔTm in test [7] was -1.97 °C; in test [8], -1.29 °C.

Source of the values: ChEMBL document CHEMBL5724796, “Tm Shift (DSF) assay results for EUbOPEN Chemogenomics Library” (2024).
